Measured values: PubChem BioAssay (NCI)
“And” between values parts separate entries of the source, which are not always exact repeats. Identical values can stand only once. This is part of a sample that, as a whole, favours compounds with a hit. Of some 79,000 tested, about 15% had one in any assay. Unmarked numbers belong to inactive results. The source made the active and inactive calls. Rule as the data show it: active = growth inhibition above about 70%; inactive = the rest.

Key:
[1] = NCI Yeast Anticancer Drug Screen. Data for the rad50 strain (AID 155);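 also: 0% = growth of vehicle-only cultures of the same strain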; conditions: S. cerevisiae rad50 strain growth inhibition; at 50.0 µM; stronger effect = higher value
How it was run: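 Growth of the mutant yeast was measured after compound exposure and referenced to vehicle-treated cultures.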

[2] = NCI Yeast Anticancer Drug Screen. Data for the mec2-1 strain (AID 157); conditions: S. cerevisiae mec2-1 strain, at 50.0 µM, stronger effect = higher value
How it was run: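 Each compound was tested on mec2-1 yeast, a strain altered in DNA damage repair or cell cycle control. Growth inhibition is reported relative to vehicle.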

[3] = NCI Yeast Anticancer Drug Screen. Data for the sgs1 mgt1 strain (AID 161);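 also: 0% = growth of cultures given vehicle only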; conditions: S. cerevisiae sgs1 mgt1 strain, at 50.0 µM, stronger effect = higher value
How it was run: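 Inhibition of yeast growth, normalised to vehicle-treated controls, is reported for a strain bearing genetic alterations in DNA damage repair.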

[4] = NCI Yeast Anticancer Drug Screen. Data for the cln2 rad14 strain (AID 165);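 also: 0% = growth equal to vehicle treated cultures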; conditions: S. cerevisiae cln2 rad14 strain, at 50.0 µM, stronger effect = higher value
How it was run: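 Test compounds were added to cln2 rad14 yeast cultures; inhibition of growth was then determined by comparison with vehicle treatment.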

[5] = NCI Yeast Anticancer Drug Screen. Data for the bub3 strain (AID 167); conditions: S. cerevisiae bub3 mutant strain, at 50.0 µM, stronger effect = higher value
How it was run: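 Whole-cell yeast assay. The mutant strain was incubated with compounds, and growth inhibition was determined by comparison with vehicle-treated cells.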

[6] = NCI Yeast Anticancer Drug Screen. Data for the mlh1 rad18 strain (AID 175); conditions: S. cerevisiae mlh1 rad18 strain growth inhibition; at 50.0 µM; stronger effect = higher value
How it was run: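 Inhibition values reflect reduced growth of mutant yeast versus vehicle-treated controls following compound exposure; the mutations affect DNA damage repair.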

Row | Compound | growth inhibition [1] | growth inhibition [2] | growth inhibition [3] | growth inhibition [4] | growth inhibition [5] | growth inhibition [6]
1 | O=P(O)(OCCc1ccccc1)Oc1ccccc1O | -6.05% | -4.55% | -20.7% | -1.15% | -10.7% | 13.6%
2 | [Cl][Pt+2][Cl].c1ccc(CC2CC[N-]CC2)cc1.c1ccc(CC2CC[N-]CC2)cc1 | -11.6% | 1.1% | 1.3% | 2.35% | 9.3% | -3.6%
3 | C[P+](C)(C)C | 15.6% and -6.8% | -17.2% and 7.3% | -6.6% and 1.45% | 1.4% and -5.8% | 12% and -17.4% | -26.9% and -6.85%
4 | CCCC1(CCS)C(=O)NC(=O)NC1=O | -12.9% | -33.7% | -13.3% | 5.25% | 2.3% | 9.15%
5 | O=C(O)CC(=O)O.[Co+2].[NH-]CC(=O)O.[NH-]CC(=O)O | 15.4% | -6.65% | 10.2% | 0.8% | -0.9% | -15.9%
6 | CC1([N+](=O)[O-])COP(=O)(NCC2CCCO2)OC1 (configuration not stated) | 4.8% | -23.9% | -2.9% | -4.1% | 0.35% | 3.95%
7 | COc1cccc(C=C2C(=O)NC(=S)NC2=O)c1O | -8.95% | -12.6% | -4.35% | 15.7% | -2.25% | 26.6%
8 | CC(COC(=O)NCc1ccc(Cl)cc1Cl)OC(N)=O (configuration not stated) | 2.6% | 0.35% | 4.25% | -12.8% | -5% | -8.65%
9 | C[CH2][Sn]([CH2]C)([O]C(=O)c1ccccc1F)[O]C(=O)c1ccccc1F | -8.75% | 27.6% | 4.1% | 22.6% | 22.8% | 28.1%
10 | CCc1cccc(C(C)C)c1NC(=O)C(=O)C1C(=O)NC(=O)NC1=O | -40.1% | -12.2% | -9.45% | 18.1% | -10.6% | -31.4%
11 | CN1C(=O)C(=Cc2cccc([N+](=O)[O-])c2)C(=O)N(C)C1=O | 17.4% | 14.3% | 2.15% | 26.1% | 10.8% | -9.55%
12 | C[C@H](N)[C@H](O)c1ccccc1 | 7.45% and 0.25% | -14.4% and 4.7% | -7.4% and -7.8% | -8.35% and -18.5% | -4.3% and 0.95% | -7.3% and -1.15%
13 | [C-]#[N+]C1CCCCC1.[C-]#[N+]C1CCCCC1.[Ni].[S-]c1ccccc1.[S-]c1ccccc1 | 37.5% | 16% | 40.4% | 20.1% | 3.5% | 36.6%
14 | CN(C)C(=O)c1cc(N(CCCl)CCCl)c([N+](=O)[O-])cc1[N+](=O)[O-] | -2.75% | -10.1% | -3.35% | 2.3% | -13.6% | 0.3%
15 | CC1=C[C@H]2[C@@]3(O)[C@H](C)C[C@]4(OC(=O)C(C)C)[C@H]([C@@H]3C=C(CO)C[C@]2(O)C1=O)C4(C)C | 20.1% | 14.3% | 4.8% | 3.9% | 20.8% | 10.8%
16 | CC(C)C(Br)C(N)=O (configuration not stated) | -36.1% | -31.1% | 9.75% | -24.6% | -2.85% | -14.8%
17 | Cc1ccc(-n2cnc3c(N(CCCl)CCCl)ncnc32)cc1 | 10.3% | 0.55% | -1.45% | 5.55% | 23.5% | -3.15%
18 | O=C1OP2(c3ccccc3)(OC(=O)c3ccccc32)c2ccccc21 | 18.6% | 16.2% | 20.4% | -20.3% | -18.5% | 14.3%
19 | CN(C1CCCCC1)C1CCCCC1 | -7.75% | -2.05% | -6.65% | -9.85% | 6.6% | -8.3%

Row | Compound | growth inhibition [1] | growth inhibition [2] | growth inhibition [3] | growth inhibition [4] | growth inhibition [5] | growth inhibition [6]
20 | O=C(CC(=O)C(=O)Nc1ccccc1)CC(c1ccccc1)c1c(O)c2ccccc2oc1=O (configuration not stated) | 9% | 5.3% | 26.4% | 12.6% | 1.4% | 18.5%
21 | O=C1C2C(C(=O)N1c1ccc(Cl)c(Cl)c1)C1(Cl)C(Cl)=C(Cl)C2(Cl)C1(Cl)Cl (configuration not stated) | 91.8% (active) | 95.2% (active) | 96.1% (active) | 86.5% (active) | 94.1% (active) | 95.7% (active)
22 | Cc1ccc(OP(Oc2ccc(C)cc2)Oc2ccc(C)cc2)cc1 | 32.8% | 10.7% | -6.35% | -31.6% | 29.4% | 31.5%
23 | [C-]#[O+].[C-]#[O+].[C-]#[O+].[Ni].c1ccc([PH+](CC[PH+](c2ccccc2)c2ccccc2)CC[PH+](c2ccccc2)c2ccccc2)cc1 | 43.9% | 38.5% | 46.7% | 32.8% | 42.6% | 46.3%
24 | CC(C)N([P-]C(=O)[P-]N(C(C)C)C(C)C)C(C)C.[C-]#[O+].[C-]#[O+].[C-]#[O+].[C-]#[O+].[C-]#[O+].[C-]#[O+].[Fe].[Fe] (configuration not stated) | 3.4% | 0.15% | 3.55% | 11.3% | 2.3% | -0.9%
25 | COc1ccc2nc3ccccc3nc2c1 (tested in a mixture with another compound) | 30.2% | 35.2% | 27.2% | 19.6% | 24.1% | 30.8%
26 | Cc1ccc(O)c(CN2CCN(Cc3cc(C)ccc3O)CC2)c1 | 3.1% | 15.8% | 13.2% | -2.15% | 14.4% | 7.8%
27 | O=C1C2CCN(CC2)C1Cn1cnc2c(Cl)ncnc21 (configuration not stated) | -3.9% | 4.1% | -4.35% | -0.55% | -2.55% | -0.75%
28 | CCN(CC)CCN(Cc1ccccc1)C(=O)C(O)(c1ccccc1)c1ccccc1 | -0.4% | -23.6% | -4.05% | -39.4% | -1.5% | -24.6%
29 | Cc1c([N+](=O)[O-])cc(C(C)(C)C)c(O)c1[N+](=O)[O-] | 60.6% | 63.1% | 72.2% (active) | 43.5% | 27.1% | 70.6% (active)
30 | NC(=O)c1c([N+](=O)[O-])ccc(N(CCCl)CCCl)c1[N+](=O)[O-] | -5.1% | 1.25% | -12.9% | 4.75% | -5% | -6.05%
31 | C/C=C1/CN2CCC34c5ccccc5N(C)C23C2CC1C4(C(=O)OC)C(O)O2 (configuration not stated) | -31% | -31.8% | -24.7% | -4.2% | -8.4% | -58.9%
32 | CCCCOP(=S)(Nc1ccccc1)OCCCC | 91% (active) | 40.7% | 81.8% (active) | 42% | 73.5% (active) | 82.2% (active)
33 | CCOC(=O)CC(=Nc1cc(C)on1)N(CC)CC | 0.95% | -19.2% | 6.3% | 9.95% | -9.75% | -17.1%
34 | c1c[nH]c(Cc2ncc(Cc3cnc[nH]3)[nH]2)n1 | 4.4% | -20.6% | -9.55% | 21.8% | -13% | -9.6%
35 | C=C1CCC2CC1C2(C)C (configuration not stated) | 5.95% and 13.7% and -4.1% | 0.75% and -4.25% and -15.2% | 6.5% and -6.65% and -29.8% | 9.45% and -27% and 2.6% | 10.3% and 0.05% and -6.7% | 21.4% and 2.7% and -10.2%
36 | O=C1CC(c2ccccc2)n2cccc21 (configuration not stated) | 8.1% | 2.2% | 4.85% | 24.8% | -8.95% | -27.8%
37 | Nc1n[nH][nH]c1=O | -29.5% | -26.1% | -13.9% | -20.4% | -0.7% | -12.1%
